KDM5B inhibitor = blocks human KDM5B histone demethylase activity | KDM5B demethylase, FDH-coupled NADH fluorescence (FDH is formaldehyde dehydrogenase) | AID 1347165 | Potency, µM (doses to about 57.7 µM), hits mostly inhibitors | 220,000 compounds, 2.6% hits; active means well fitted inhibition curve with a large enough effect; further: nearly all actives have a fitted effect of over 70% in size
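KDM5BΔAP (200 nM final) in 50 mM HEPES pH 7.5, 0.01% Tween-20 was preincubated 10 min at RT with compound over a concentration range. Substrate mix (H3K4me3 12.5 µM, α-KG 25 µM, Fe²⁺, ascorbate, NAD⁺, FDH) was added, and NADH fluorescence change over 30 min gave dose-response curves.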
Of the large screens only hits and unclear results are named; the others gave an inactive call. This excerpt belongs to a sample that is enriched for hits.

CC(C#N)(NC(=O)CSc1ccccn1)C1CC1 (stereo not given)	none
CCN(CC)C(=O)c1cc(-c2ccc(Cl)cc2)nc2ccccc12	none
CCc1nnc(NC(=O)c2cc(=O)c3ccccc3o2)s1	none
CC(=O)Nc1cccc(-c2csc(Nc3ccc(C)cc3)n2)c1	none
CCCCCC(C)NC(=O)/C=C/c1ccc(C)cc1 (stereo not given)	none
Cc1nn(-c2nc3c(c(=O)[nH]c(=O)n3C)n2Cc2ccccc2Cl)c(C)c1C	none
CC(C)c1noc(-c2ccn3c(CNC(=O)c4ccc(N(C)C)cc4)nnc3c2)n1	KDM5B inhibitor 22µM
Cc1ccc(-n2nc(C)c([C@@H]3C=C[C@@H](NC(=O)CC(C)(C)CC(=O)O)C3)c2C)cc1Cl	none
CC(C)n1c(SCc2nc3ccccc3c(=O)[nH]2)nnc1-c1ccco1	none
Cc1ccnc(C(NC(=O)CCc2cc3n(n2)CCCNC3)C2CC2)c1 (stereo not given)	KDM5B inhibitor 28.2µM
CC(Sc1ncnc2nc[nH]c12)C(=O)Nc1ccc(Oc2ccccc2)cc1 (stereo not given)	none
COc1cccc(C(=O)Nc2ccc3ncnc(N4CCCCC4)c3c2)c1	none
CCCn1nc(C(=O)Nc2ccc(Cl)cc2)c2ccccc2c1=O	none
CCCCCCNc1nc2c(c(=O)[nH]c(=O)n2C)n1CC(O)COC(C)C (stereo not given)	none
O=C(c1cccnc1N1CC2CC(C1)[C@H]1CCCC(=O)N1C2)N1CCN(c2ccc(Cl)cc2)CC1 (stereo not given in full)	none
CCOc1cc(/C=C2/NC(=O)NC2=O)cc(I)c1OCc1ccc(F)cc1	none
O=C(/C=C/c1ccccc1OC(=O)c1cccs1)c1cc2ccccc2o1	none
CC(OC(=O)c1ccc(CCNS(C)(=O)=O)cc1)C(=O)N1CCOCC1 (stereo not given)	none
CC#CCn1cc2c3c(cccc31)[C@H](CC(C)C)N[C@H](C(=O)NCCOC)C2	none
Cc1ccc(NC(=O)Cn2cc(C#N)c3ccccc32)cc1	none
COc1ccc(CN2CCC3(CC(Cc4ccccc4)=NO3)C2)cc1 (stereo not given)	KDM5B inhibitor 25.1µM
CC(/C=N/Nc1ccc([N+](=O)[O-])cc1[N+](=O)[O-])=C\c1ccco1	none
N#Cc1c(SCCN2CCCC2)nc(N2CCCC2)c2c1CCCC2	none
O=C(Nc1c(-c2ccc(F)cc2)nc2ccccn12)c1ccc(F)cc1	none
CC(C)NC(=O)CSc1nnc(-c2cccnc2)o1	none
COc1cccc(C(=O)c2sc(Nc3ccc(F)c(Cl)c3)nc2N)c1	none
COc1ccc(NC(=O)/C=C/c2nc3ccccc3o2)c(OC)c1	none
c1ccc(CNCCN2CCCC2)cc1	none
CCC(C)c1ccccc1NC(=O)COc1ncnc2ccc(Br)cc12 (stereo not given)	none
CNCCN(C)C1CCCCC1	none
Cc1ccc(N2CC(c3noc(-c4cccc(N(C)C)c4)n3)CC2=O)cc1 (stereo not given)	KDM5B inhibitor 35µM
COc1ccc(CN2CC[C@H](c3nc4ccc(C)cc4[nH]3)C2)cc1	none
O=C(c1cc(F)ccc1F)N1CC(Oc2cccc(-c3nc(-c4ccccc4)no3)c2)C1	none
Cc1noc(C)c1-c1cc(-c2cccnc2)cn2cncc12	KDM5B inhibitor 35µM
O=C(Nc1ccc(F)c(F)c1)c1cc2n(n1)CC(c1ccc(Cl)cc1)OC2 (stereo not given)	none
O=c1oc2ccccc2cc1-c1nc(-c2ccccc2Cl)no1	none
O=C(O)C(c1c[nH]c2cc(Cl)ccc12)N1CCN(C(c2ccccc2)c2ccccc2)CC1 (stereo not given)	none
CCS(=O)(=O)c1ccc2oc([C@H]3CCN(C(C)C)C3)nc2c1	KDM5B inhibitor 40µM
COc1ccc(-c2cc(C(=O)NCc3cc(C)on3)c3c(c2)N(C)CCO3)cn1	KDM5B inhibitor 35µM
CCOc1ccc(C(=O)N2CCC(c3nnc(-c4ccccc4OC)o3)CC2)cc1	none
COc1ccc(-c2nn(-c3ccccc3)cc2CN(C)CCn2ccnc2C)c(F)c1	none
CC(C)c1ccc(CN(c2ccc3nnc(C(F)(F)F)n3n2)C2CC2)cc1	none
O[C@H]1[C@H](NCc2cnc3ccccc3c2)[C@@H](c2ccc(N3CCOCC3)nc2)C[C@H]1O	none
CC(C)CC(NC(=O)/C(=C/c1ccccc1)NC(=O)c1ccccc1)C(=O)O (stereo not given)	none
CCc1c(C)nn(CC(=O)NC2CCCN(c3ncccn3)C2)c1C (stereo not given)	KDM5B inhibitor 20µM
COc1ccc(Cl)cc1C(=O)Nc1c(N2CCCC2)c2ccccc2oc1=O	none
CCNc1c(NC(=O)Nc2ccc(Br)cc2F)c(=O)oc2ccccc12	none
Cc1ccccc1CC(=O)N1CCN(c2ncnc3nc[nH]c23)CC1	none
CN(C)c1cc(=O)c2ccnc(-c3ccccc3F)c2o1	none
CCOc1ccc(NC(=O)CSc2ncc(-c3ccc(F)cc3)o2)cc1	none
CN(C)C[C@@H]1CN(Cc2ccccn2)C[C@H]1NS(=O)(=O)c1cccc(C#N)c1	none
O=C(Nc1ccccc1)c1cc2n(n1)CC(c1ccc(Br)cc1)OC2 (stereo not given)	KDM5B inhibitor 32µM
Cc1ccc(CN2CC[C@H](c3nc4ccc(C(F)(F)F)cc4[nH]3)C2)cc1	none
O=C(c1cc(Cl)ccc1Cl)N1CCN(C(=O)c2cc(Cl)ccc2Cl)CC1	none
O/N=c1/oc2cc3occ(-c4ccccc4)c3cc2c2c1CCC2	none
Cc1ccc(Cl)cc1OCc1n[nH]c(=S)n1C	none
O=C(O)[C@@H]1CN(Cc2ccccc2)C[C@@H]1C(=O)N1CCN(c2ccccn2)CC1	KDM5B inhibitor 22µM
Cc1ccc(NC(=O)c2cc3c(N(C)Cc4ccccc4)nc(C)cn3n2)c(F)c1	KDM5B inhibitor 10µM
CCOc1ccc(C(C)=O)cc1COc1ccccc1C#N	none
Cc1cccc(-c2nc(CSc3nc4ccncc4[nH]3)c(C)o2)c1	none
Cc1nc2ccc(Cl)cc2cc1C(=O)N1CCN(CC(=O)N2CCCC2)CC1	none
O=C(O)CCn1ncc2cc(OCC3CCN(C(=O)C4CCCC4)CC3)ccc21	none
CCc1ccc(C2C(C#N)=C(N)N(N3CCOCC3)C3=C2C(=O)CC(C)(C)C3)cc1 (stereo not given)	none
COC[C@H]1CCCN1[C@@H]1[C@H](O)[C@H](CO)O[C@@H]1CN(Cc1ccc(F)cc1)Cc1ccc(F)cc1	none
COc1cc(CNn2cnnc2)cc(Cl)c1OCc1ccccc1	none
NNc1ccc(Cc2ccc(NN)cc2)cc1	none
Cc1ccc(-c2nccc3c(=O)cc(N4CCN(C)CC4)oc23)cc1	KDM5B inhibitor 40µM
COc1ncccc1-c1ccc2ncn(Cc3ccccn3)c(=O)c2n1	KDM5B inhibitor 35µM
O=C(c1cc2n(n1)CC(c1ccc(Cl)cc1)OC2)N1CCCCC1 (stereo not given)	none
O=C(O)COc1cccc(NS(=O)(=O)c2ccc(Br)cc2)c1	none
Cc1ccc(F)cc1NC(=O)C(C)C	none
CC1=C(c2ccc(C(C)C)cc2)S(=O)(=O)N=C1N1CCC(C(=O)NC2CCCC2)CC1	none
NC(=O)c1c(NC(=O)CSc2ccccn2)sc2c1CCCC2	none
Cc1cn2nc(C(=O)Nc3ccc4c(c3)OCCO4)cc2c(N(C)Cc2ccccc2)n1	KDM5B inhibitor 28µM
CCCCN(Cc1ccccc1)c1ccc(NS(=O)(=O)c2cc(C)ccc2C)cc1C(=O)O	none
CN(C)CCN1C(=O)C(O)=C(C(=O)c2cc3ccccc3o2)C1c1ccc(OCc2ccccc2)cc1 (stereo not given)	none
C[S+](=O)([O-])Nc1cccc(-c2cc3c(ccn3Cc3ccncc3)c(N3CCOCC3)n2)c1	KDM5B inhibitor 3.2µM
Cc1cc(C(=O)N2CCc3c(nc[nH]c3=O)C2)c2cc(Cl)ccc2n1	none
Cc1nn(Cc2ccccc2)c(C)c1CNS(=O)(=O)c1cccc(C#N)c1	none
O=C(CSc1ccc2c(c1)OCCCO2)c1ccc[nH]1	none
O=C(c1nc(-c2cccc(C(F)(F)F)c2)c2ccccn12)N1CCOCC1	KDM5B inhibitor 28.2µM
O=C(/C=C/c1ccc(F)cc1)N(C1CCCCC1)C1CCCCC1	none
CN(Cc1cccc(CCN)c1)Cc1cnn(-c2ccc(F)cc2)c1	none
O=C(NCCO)c1nc(-c2cccc3[nH]ccc23)no1	none
C/C(=N/NC(=S)NC(C)C)c1ccc(Cl)cc1Cl	none

Compound activity: PubChem BioAssay, National Center for Advancing Translational Sciences (NCATS)
